The record followed here is PubChem BioAssay (NCI).

About 83,000 compounds went through this panel and 20% of them were active in at least one assay; those are over-represented in the sample as a whole.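 Method: cells in 96-well plates; compound added at one concentration; 48 h incubation; percent growth measured; values under 10 scored active.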 A number with no mark means an inactive call. Active and inactive are the calls of the source.

Test systems include DU-145 prostate; K-562 leukemia; MALME-3M melanoma; MDA-MB-231 breast; RXF 393 renal; SF-268 CNS; SF-295 CNS; SF-539 CNS; UACC-257 melanoma; M14 melanoma; HCT-15 colon; HT29 colon; SNB-75 CNS; SNB-19 CNS; U251 CNS; PC-3 prostate; SK-MEL-5 melanoma; UACC-62 melanoma; LOX IMVI melanoma; SK-MEL-28 melanoma.
Assay in all cases: NCI-60 one-dose screen, 48 h (100 = growth as untreated, 0 = no growth, -100 = all killed)
Common to all, as to settings: 10 µM unless noted

Regarding `CCOC(=O)c1c(C)c2c(n1C)CSc1cc(C(=O)c3ccccc3)c(=O)[nH]c1-2`, the growth was 100% [100 µM] with DU-145 prostate; 102% [100 µM] in the test on K-562 leukemia; 90.8% [100 µM] in the test with MALME-3M melanoma; 87.1% [100 µM] with MDA-MB-231 breast; 134% [100 µM] in the test on RXF 393 renal; 90.8% [100 µM] with SF-268 CNS. In addition, the growth in the test with SF-295 CNS is 103% [100 µM]; in the test on SF-539 CNS, 94.7% [100 µM]; in the test on UACC-257 melanoma it was 120% [100 µM]; in the test with M14 melanoma it was 108% [100 µM]; in the test with HCT-15 colon, 105% [100 µM]; with HT29 colon, 108% [100 µM]. Also, the growth with SNB-75 CNS was 89.5% [100 µM]; in the test with SNB-19 CNS, 102% [100 µM]; with U251 CNS, 97.8% [100 µM]; in the test with PC-3 prostate, 82.5% [100 µM]; with SK-MEL-5 melanoma, 85.8% [100 µM]; in the test with UACC-62 melanoma, 78.5% [100 µM]. Moreover, the growth with LOX IMVI melanoma was 91.1% [100 µM]; with SK-MEL-28 melanoma, 105% [100 µM].
As to `CN(Cc1ccc(C(F)(F)F)cc1)CC(O)C(=O)Nc1ccc(Cl)cc1` (stereo not given), the growth was -51.4% (active) in the test on DU-145 prostate; -36% (active) in the test on K-562 leukemia; 12.8% in the test with MALME-3M melanoma; 26% in the test on MDA-MB-231 breast; 12.9% in the test with RXF 393 renal; 31.9% in the test on SF-268 CNS. Moreover, the growth with SF-295 CNS is -69.5% (active); in the test on SF-539 CNS, 21.9%; in the test with UACC-257 melanoma, 1.78% (active); in the test on M14 melanoma it was -49.8% (active); in the test on HCT-15 colon, -15.4% (active); in the test with HT29 colon, 1.26% (active). Also, the growth was 24.6% in the test with SNB-75 CNS; 31.4% in the test on SNB-19 CNS; -82.3% (active) in the test with U251 CNS; 22% in the test on PC-3 prostate; 8.39% (active) with SK-MEL-5 melanoma; 29.7% with UACC-62 melanoma. In addition, the growth is -85.4% (active) in the test with LOX IMVI melanoma and 85.8% in the test on SK-MEL-28 melanoma.
Take `COc1cc2c(c(OC)c1OC)-c1ccc(OC)c(=O)cc1[C@@H](NC(=O)CCl)CC2`: the growth is -18% (active) with DU-145 prostate; 22.1% in the test with K-562 leukemia; 91.8% with MALME-3M melanoma; 4.86% (active) in the test with MDA-MB-231 breast; -12.6% (active) in the test with RXF 393 renal; 23.2% with SF-268 CNS. For the same molecule, the growth in the test with SF-295 CNS is 25.1%; in the test on SF-539 CNS it was 4.53% (active); in the test with UACC-257 melanoma, 60.1%; with M14 melanoma it was -47.2% (active); in the test on HCT-15 colon, 7.81% (active); in the test on HT29 colon, 4.97% (active). The growth in the test on SNB-75 CNS was 78.9%; in the test on SNB-19 CNS, 39.1%; in the test with U251 CNS, 4.55% (active); with PC-3 prostate, 22.8%; in the test on SK-MEL-5 melanoma, -73.7% (active); in the test with UACC-62 melanoma it was 20.8%. The values for the growth in the test on LOX IMVI melanoma and in the test with SK-MEL-28 melanoma were -18.2% (active) and 47%, respectively.
Regarding `O=C(O)CCCN1C(=O)/C(=C/C(Cl)=C/c2ccccc2)SC1=S`, the growth in the test with DU-145 prostate was 18.9%; with K-562 leukemia it was 14.7%; in the test with MALME-3M melanoma, -2.99% (active); with MDA-MB-231 breast it was 38.1%; with RXF 393 renal, -16.5% (active); in the test on SF-268 CNS, 56.1%. Moreover, the growth with SF-295 CNS was 49.5%; with SF-539 CNS, 10%; with UACC-257 melanoma, 40.8%; in the test with M14 melanoma, 9.62% (active); in the test with HCT-15 colon, -54.3% (active); with HT29 colon, 7.49% (active). Moreover, the growth with SNB-75 CNS is 35.9%; in the test on SNB-19 CNS it was 37.4%; with U251 CNS, 21%; with PC-3 prostate, 36.5%; in the test with SK-MEL-5 melanoma, 38.4%; with UACC-62 melanoma it was 10.1%. Besides, the growth with LOX IMVI melanoma is -55.5% (active); in the test with SK-MEL-28 melanoma, 7.4% (active).
As to `O=C1C(Cl)=C(Nc2ccc(O)cc2)C(=O)N1Cc1ccc(Cl)cc1`, the growth in the test on DU-145 prostate was 90.2%; in the test with K-562 leukemia, 11.9%; with MALME-3M melanoma it was 76.2%; in the test with MDA-MB-231 breast it was 74.1%; with RXF 393 renal, 64.3%; in the test with SF-268 CNS it was 57.5%. In addition, the growth in the test with SF-295 CNS is 97.4%; with SF-539 CNS, 65%; in the test on UACC-257 melanoma it was 70%; in the test on M14 melanoma, 24.2%; in the test with HCT-15 colon, 19.7%; in the test with HT29 colon it was 11%. In addition, the growth in the test on SNB-75 CNS was 59%; with SNB-19 CNS, 69.5%; in the test with U251 CNS, 47.1%; in the test on PC-3 prostate, 45.9%; in the test on SK-MEL-5 melanoma, 50.7%; with UACC-62 melanoma, 65.3%. Further, the growth in the test with LOX IMVI melanoma is 57.7%; with SK-MEL-28 melanoma it was 61.6%.
`COc1ccc2nc3ccc(OC)cc3c(SCCCN)c2c1`: the growth in the test with DU-145 prostate was 19.8%; in the test on K-562 leukemia, -33.6% (active); with MALME-3M melanoma it was 95%; with MDA-MB-231 breast it was 102%; in the test on RXF 393 renal, 49.1%; in the test with SF-268 CNS, 94.1%. The growth was 95.9% in the test on SF-295 CNS; 108% in the test with SF-539 CNS; 105% in the test with UACC-257 melanoma; 81% in the test on M14 melanoma; 47.3% with HCT-15 colon; 37.4% with HT29 colon. For the same molecule, the growth in the test with SNB-75 CNS was 89.3%; with SNB-19 CNS, 94.8%; in the test on U251 CNS, 82.7%; in the test on PC-3 prostate it was 65.6%; in the test on SK-MEL-5 melanoma it was 108%; in the test on UACC-62 melanoma, 113%. In addition, the values for the growth with LOX IMVI melanoma and with SK-MEL-28 melanoma were 63.1% and 121%, respectively.
`C=CCc1c2c(c(OC)c3ccoc13)C(=O)/C(=C/c1ccccc1OC)O2`: the growth with DU-145 prostate is 35%; in the test with K-562 leukemia, 49.5%; in the test with MALME-3M melanoma, 88.8%; with MDA-MB-231 breast, 50.9%; in the test with RXF 393 renal it was 24.8%; in the test with SF-268 CNS, 60.4%. The growth with SF-295 CNS was 60.1%; with SF-539 CNS, 94.7%; with UACC-257 melanoma it was 63.7%; with M14 melanoma, 64.2%; with HCT-15 colon, 45.2%; in the test with HT29 colon, 44.6%. Besides, the growth is 35.8% in the test with SNB-75 CNS; 73% in the test with SNB-19 CNS; 46.2% in the test with U251 CNS; 55.2% in the test with PC-3 prostate; 98% with SK-MEL-5 melanoma; 46.4% with UACC-62 melanoma. For the same molecule, the growth was 38.3% in the test with LOX IMVI melanoma and 81.1% in the test with SK-MEL-28 melanoma.
